# Experimental data from PubChem BioAssay (NCI).
# Compounds without any hit were thinned out: in the full panel of roughly 79,000, 15% have a hit. A number with no mark means an inactive call. Calls of active or inactive are those of the source. Cut-off read from the data, not from the text of the source: active = growth inhibition above about 70%; inactive = the rest.
# Legend:
# [1] = NCI Yeast Anticancer Drug Screen. Data for the rad52 strain (AID 147);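 note: 0% = growth of vehicle-treated control cultures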; settings: S. cerevisiae rad52 mutant growth inhibition, stronger effect = higher value
# In short: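 Here a repair-compromised yeast strain receives each compound; its growth is then quantified and normalised to vehicle-only controls.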
# [2] = NCI Yeast Anticancer Drug Screen. Data for the wt1 strain (AID 149);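 note: 0% = growth of vehicle-treated wt1 cultures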; settings: S. cerevisiae wt1 strain (SPY 50644) growth inhibition, stronger effect = higher value
# In short: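 Using yeast strain wt1, compound-induced growth inhibition was determined against vehicle-treated cultures.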
# [3] = NCI Yeast Anticancer Drug Screen. Data for the rad50EPP+ strain (AID 151);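 note: 0% = growth of vehicle-treated control cultures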; settings: S. cerevisiae rad50 mutant strain, stronger effect = higher value
# In short: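 Read-out is yeast growth inhibition relative to vehicle; cells used were the rad50EPP+ strain.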
# [4] = NCI Yeast Anticancer Drug Screen. Data for the mgt1 strain (AID 153); settings: S. cerevisiae mgt1 mutant growth inhibition, stronger effect = higher value
# In short: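 Measured: inhibition of mgt1 yeast growth by compound, normalized to vehicle-treated cultures.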
# [5] = NCI Yeast Anticancer Drug Screen. Data for the rad50 strain (AID 155);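 note: 0% = growth of vehicle-only cultures of the same strain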; settings: S. cerevisiae rad50 strain growth inhibition, stronger effect = higher value
# In short: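 Relative growth inhibition (compound vs vehicle) was measured in yeast with a defined repair-gene alteration.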
# [6] = NCI Yeast Anticancer Drug Screen. Data for the mec2-1 strain (AID 157); settings: S. cerevisiae mec2-1 strain, stronger effect = higher value
# In short: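 Using mec2-1 yeast: add compound, measure growth, express inhibition versus vehicle-treated cultures.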
# [7] = NCI Yeast Anticancer Drug Screen. Data for the rad14 strain (AID 159);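 note: 0% = growth of vehicle-treated control cultures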; settings: S. cerevisiae rad14 strain growth inhibition, stronger effect = higher value
# In short: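 Screen for anticancer potential: a yeast strain altered in DNA damage repair is grown with compound, and reduced growth is quantified against vehicle controls.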
# [8] = NCI Yeast Anticancer Drug Screen. Data for the sgs1 mgt1 strain (AID 161);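 note: 0% = growth of cultures given vehicle only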; settings: S. cerevisiae sgs1 mgt1 strain, stronger effect = higher value
# In short: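 This yeast growth screen uses a strain with defined DNA-repair lesions; compound-treated growth is compared with vehicle-treated growth.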
# [9] = NCI Yeast Anticancer Drug Screen. Data for the CLN2oe strain (AID 163);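 note: 0% = growth of vehicle-only control cultures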; settings: S. cerevisiae CLN2oe strain, stronger effect = higher value
# In short: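 Whole-cell yeast growth assay. A strain engineered for altered cell-cycle control received compound, and inhibition relative to vehicle-treated cultures was recorded.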
# [10] = NCI Yeast Anticancer Drug Screen. Data for the cln2 rad14 strain (AID 165);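 note: 0% = growth equal to vehicle treated cultures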; settings: S. cerevisiae cln2 rad14 strain, stronger effect = higher value
# In short: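 Yeast strain cln2 rad14, bearing defects in cell cycle control and DNA repair, serves as the test system; values reflect growth inhibition compared with vehicle.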
# [11] = NCI Yeast Anticancer Drug Screen. Data for the bub3 strain (AID 167); settings: S. cerevisiae bub3 mutant strain, stronger effect = higher value
# In short: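 Screening used yeast with an engineered genetic alteration affecting cell cycle control. Compound-exposed cultures were compared with vehicle cultures, and reduced growth was taken as inhibition.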
# [12] = NCI Yeast Anticancer Drug Screen. Data for the mlh1 strain (AID 171);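 note: 0% = growth of vehicle-treated control cultures of the same strain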; settings: S. cerevisiae mlh1 strain growth inhibition, stronger effect = higher value
# In short: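 A yeast strain with a defined genetic lesion serves as the test organism. Cultures receive compound or vehicle, and growth is measured.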
# [13] = NCI Yeast Anticancer Drug Screen. Data for the sgs1 strain (AID 173);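 note: 0% = growth of vehicle-only control cultures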; settings: S. cerevisiae sgs1 mutant, stronger effect = higher value
# In short: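 A genetically defined yeast mutant is incubated with the test compound, and its growth is compared to that of the same strain given vehicle.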
# [14] = NCI Yeast Anticancer Drug Screen. Data for the mlh1 rad18 strain (AID 175); settings: S. cerevisiae mlh1 rad18 strain growth inhibition, stronger effect = higher value
# In short: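 Steps: expose repair-defective yeast to compound; measure growth; express inhibition against vehicle-treated controls.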
# [15] = NCI Yeast Anticancer Drug Screen. Data for the rad18 strain (AID 177); settings: S. cerevisiae rad18 mutant growth inhibition, stronger effect = higher value
# In short: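 Measured value is growth inhibition of a yeast strain bearing a DNA repair alteration, referenced to vehicle-treated cells.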
# [16] = NCI Yeast Anticancer Drug Screen. Data for the wt2 strain (AID 169);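 note: 0% = growth of vehicle-treated yeast cultures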; settings: S. cerevisiae wt2 strain growth inhibition, stronger effect = higher value
# In short: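 Treated yeast vs. vehicle-treated yeast: growth inhibition determined.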
# [17] = at 5.0 µM (retest, dose inferred, filed as 0.5)
# [18] = at 50.0 µM (retest, dose inferred, filed as 5.0)
structure (smiles),measurement,setting,value
CCN(CC)CCOc1cc(C)c2cc(Cc3ccccc3)ccc2n1,growth inhibition,[1]; at 1.2 µM,-1%
same,growth inhibition,[1]; at 3.7 µM,2%
same,growth inhibition,[1]; at 11.0 µM,2%
same,growth inhibition,[1]; at 33.0 µM,18%
same,growth inhibition,[1]; at 100.0 µM,82% (active)
same,growth inhibition,[2]; at 1.2 µM,0%
same,growth inhibition,[2]; at 3.7 µM,1%
same,growth inhibition,[2]; at 11.0 µM,-1%
same,growth inhibition,[2]; at 33.0 µM,3%
same,growth inhibition,[2]; at 100.0 µM,71% (active)
same,growth inhibition,[3]; at 1.2 µM,0%
same,growth inhibition,[3]; at 3.7 µM,0%
same,growth inhibition,[3]; at 11.0 µM,3%
same,growth inhibition,[3]; at 33.0 µM,7%
same,growth inhibition,[3]; at 100.0 µM,31%
same,growth inhibition,[4]; at 1.2 µM,2%
same,growth inhibition,[4]; at 3.7 µM,5%
same,growth inhibition,[4]; at 11.0 µM,10%
same,growth inhibition,[4]; at 33.0 µM,35%
same,growth inhibition,[4]; at 100.0 µM,98% (active)
same,growth inhibition,[5]; at 1.2 µM,-40%
same,growth inhibition,[5]; at 3.7 µM,-2%
same,growth inhibition,[5]; [17],7%
same,growth inhibition,[5]; at 11.0 µM,-1%
same,growth inhibition,[5]; at 33.0 µM,13%
same,growth inhibition,[5]; [18],57%
same,growth inhibition,[5]; at 50.0 µM,88.2% (active)
same,growth inhibition,[5]; at 100.0 µM,92% (active)
same,growth inhibition,[6]; at 1.2 µM,-2%
same,growth inhibition,[6]; at 3.7 µM,-3%
same,growth inhibition,[6]; [17],-2%
same,growth inhibition,[6]; at 11.0 µM,1%
same,growth inhibition,[6]; at 33.0 µM,17%
same,growth inhibition,[6]; [18],8%
same,growth inhibition,[6]; at 50.0 µM,82.7% (active)
same,growth inhibition,[6]; at 100.0 µM,84% (active)
same,growth inhibition,[7]; at 1.2 µM,4%
same,growth inhibition,[7]; at 3.7 µM,16%
same,growth inhibition,[7]; at 11.0 µM,25%
same,growth inhibition,[7]; at 33.0 µM,36%
same,growth inhibition,[7]; at 100.0 µM,99% (active)
same,growth inhibition,[8]; [17],5%
same,growth inhibition,[8]; [18],47%
same,growth inhibition,[8]; at 50.0 µM,96% (active)
same,growth inhibition,[9]; at 1.2 µM,-4%
same,growth inhibition,[9]; at 3.7 µM,-9%
same,growth inhibition,[9]; at 11.0 µM,0%
same,growth inhibition,[9]; at 33.0 µM,15%
same,growth inhibition,[9]; at 100.0 µM,52%
same,growth inhibition,[10]; [17],2%
same,growth inhibition,[10]; [18],-5%
same,growth inhibition,[10]; at 50.0 µM,53.9%
same,growth inhibition,[11]; at 1.2 µM,2%
same,growth inhibition,[11]; at 3.7 µM,1%
same,growth inhibition,[11]; [17],2%
same,growth inhibition,[11]; at 11.0 µM,9%
same,growth inhibition,[11]; at 33.0 µM,38%
same,growth inhibition,[11]; [18],13%
same,growth inhibition,[11]; at 50.0 µM,88.2% (active)
same,growth inhibition,[11]; at 100.0 µM,81% (active)
same,growth inhibition,[12]; at 1.2 µM,0%
same,growth inhibition,[12]; at 3.7 µM,1%
same,growth inhibition,[12]; at 11.0 µM,11%
same,growth inhibition,[12]; at 33.0 µM,28%
same,growth inhibition,[12]; at 100.0 µM,94% (active)
same,growth inhibition,[13]; at 1.2 µM,0%
same,growth inhibition,[13]; at 3.7 µM,3%
same,growth inhibition,[13]; at 11.0 µM,12%
same,growth inhibition,[13]; at 33.0 µM,35%
same,growth inhibition,[13]; at 100.0 µM,96% (active)
same,growth inhibition,[14]; [17],5%
same,growth inhibition,[14]; [18],28%
same,growth inhibition,[14]; at 50.0 µM,96% (active)
same,growth inhibition,[15]; at 1.2 µM,3%
same,growth inhibition,[15]; at 3.7 µM,15%
same,growth inhibition,[15]; at 11.0 µM,28%
same,growth inhibition,[15]; at 33.0 µM,65%
same,growth inhibition,[15]; at 100.0 µM,99% (active)
COc1ccc(N=CN(C)C)c(C)c1,growth inhibition,[1]; at 1.2 µM,-24%
same,growth inhibition,[1]; at 3.7 µM,-26%
same,growth inhibition,[1]; at 11.0 µM,0%
same,growth inhibition,[1]; at 33.0 µM,83% (active)
same,growth inhibition,[1]; at 100.0 µM,94% (active)
same,growth inhibition,[2]; at 1.2 µM,-29%
same,growth inhibition,[2]; at 3.7 µM,-29%
same,growth inhibition,[2]; at 11.0 µM,-32%
same,growth inhibition,[2]; at 33.0 µM,61%
same,growth inhibition,[2]; at 100.0 µM,95% (active)
same,growth inhibition,[3]; at 1.2 µM,-9%
same,growth inhibition,[3]; at 3.7 µM,-62%
same,growth inhibition,[3]; at 11.0 µM,-62%
same,growth inhibition,[3]; at 33.0 µM,-34%
same,growth inhibition,[3]; at 100.0 µM,71% (active)
same,growth inhibition,[4]; at 1.2 µM,-40%
same,growth inhibition,[4]; at 3.7 µM,-51%
same,growth inhibition,[4]; at 11.0 µM,-43%
same,growth inhibition,[4]; at 33.0 µM,93% (active)
same,growth inhibition,[4]; at 100.0 µM,95% (active)
same,growth inhibition,[5]; at 1.2 µM,-1%
same,growth inhibition,[5]; at 3.7 µM,1%
same,growth inhibition,[5]; [17],50%
same,growth inhibition,[5]; at 11.0 µM,-19%
same,growth inhibition,[5]; at 33.0 µM,86% (active)
same,growth inhibition,[5]; [18],78% (active)
same,growth inhibition,[5]; at 50.0 µM,91.5% (active)
same,growth inhibition,[5]; at 100.0 µM,95% (active)
same,growth inhibition,[6]; at 1.2 µM,-44%
same,growth inhibition,[6]; at 3.7 µM,-70%
same,growth inhibition,[6]; [17],46%
same,growth inhibition,[6]; at 11.0 µM,-43%
same,growth inhibition,[6]; at 33.0 µM,85% (active)
same,growth inhibition,[6]; [18],76% (active)
same,growth inhibition,[6]; at 50.0 µM,94% (active)
same,growth inhibition,[6]; at 100.0 µM,96% (active)
same,growth inhibition,[7]; at 1.2 µM,-63%
same,growth inhibition,[7]; at 3.7 µM,-54%
same,growth inhibition,[7]; at 11.0 µM,-43%
same,growth inhibition,[7]; at 33.0 µM,92% (active)
same,growth inhibition,[7]; at 100.0 µM,95% (active)
same,growth inhibition,[8]; [17],-4%
same,growth inhibition,[8]; [18],97% (active)
same,growth inhibition,[8]; at 50.0 µM,93.5% (active)
same,growth inhibition,[9]; at 1.2 µM,-28%
same,growth inhibition,[9]; at 3.7 µM,-34%
same,growth inhibition,[9]; at 11.0 µM,-10%
same,growth inhibition,[9]; at 33.0 µM,84% (active)
same,growth inhibition,[9]; at 100.0 µM,93% (active)
same,growth inhibition,[10]; [17],63%
same,growth inhibition,[10]; [18],96% (active)
same,growth inhibition,[10]; at 50.0 µM,92% (active)
same,growth inhibition,[11]; at 1.2 µM,-30%
same,growth inhibition,[11]; at 3.7 µM,-9%
same,growth inhibition,[11]; [17],44%
same,growth inhibition,[11]; at 11.0 µM,-28%
same,growth inhibition,[11]; at 33.0 µM,88% (active)
same,growth inhibition,[11]; [18],95% (active)
same,growth inhibition,[11]; at 50.0 µM,91.9% (active)
same,growth inhibition,[11]; at 100.0 µM,94% (active)
same,growth inhibition,[16]; at 1.2 µM,-26%
same,growth inhibition,[16]; at 3.7 µM,-39%
same,growth inhibition,[16]; at 11.0 µM,-27%
same,growth inhibition,[16]; at 33.0 µM,87% (active)
same,growth inhibition,[16]; at 100.0 µM,96% (active)
same,growth inhibition,[13]; at 1.2 µM,-45%
same,growth inhibition,[13]; at 3.7 µM,-40%
same,growth inhibition,[13]; at 11.0 µM,-59%
same,growth inhibition,[13]; at 33.0 µM,89% (active)
same,growth inhibition,[13]; at 100.0 µM,95% (active)
same,growth inhibition,[14]; [17],44%
same,growth inhibition,[14]; [18],72% (active)
same,growth inhibition,[14]; at 50.0 µM,48.4%
